Compound activity deposited in PubChem BioAssay by several laboratories.
BCLXL inh: inhibitors of human Bcl-xL, primary screen, biochemical, fluorescence polarization, HTS; GST-Bcl-xL / FITC-Bim BH3 peptide fluorescence polarization; 320,000 tested, 0.7% active; inhibition, % at 10.9 µM; AID 2129, 2009; Bcl-2-like protein 1 (Homo sapiens), Q07817;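 active = inhibition above the mean of all tested compounds plus 3 SD, cutoff set per campaign, cut at about 30% in these data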;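 also: inhibitors lower millipolarization by displacing the labeled peptide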
Target sequence (Q07817 whole entry, looked up): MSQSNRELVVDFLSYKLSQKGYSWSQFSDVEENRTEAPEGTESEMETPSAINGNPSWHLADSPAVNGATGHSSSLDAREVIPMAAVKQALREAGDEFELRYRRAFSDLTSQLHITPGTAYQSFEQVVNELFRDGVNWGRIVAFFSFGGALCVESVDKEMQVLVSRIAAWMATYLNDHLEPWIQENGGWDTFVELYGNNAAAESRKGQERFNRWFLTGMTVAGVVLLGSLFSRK
Mcl-1 Bim block: inhibitors of Bim peptide binding to Mcl-1, primary screen, biochemical, bead-based flow cytometry, multiplex; Bim peptide-Mcl-1 binding; inhibition, % at 10 µM; 190,000 tested, 0.1% active; in the data active = inhibition above about 40%
Target sequence (Q07820 whole entry, looked up): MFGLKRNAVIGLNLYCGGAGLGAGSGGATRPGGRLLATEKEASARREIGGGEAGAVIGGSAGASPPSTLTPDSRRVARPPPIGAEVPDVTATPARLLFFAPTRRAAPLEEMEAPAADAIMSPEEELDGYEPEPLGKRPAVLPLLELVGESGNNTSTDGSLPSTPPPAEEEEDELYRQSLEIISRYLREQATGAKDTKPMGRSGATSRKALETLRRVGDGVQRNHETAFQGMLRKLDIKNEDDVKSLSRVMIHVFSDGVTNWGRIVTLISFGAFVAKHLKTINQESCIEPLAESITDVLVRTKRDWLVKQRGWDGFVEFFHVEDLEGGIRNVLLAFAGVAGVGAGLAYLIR
MCL1 BIM primary: inhibitors of MCL1 binding to BIM-BH3, primary screen, biochemical, fluorescence polarization; GST-MCL1 / FITC-Bim-BH3 fluorescence polarization; inhibition, % at 10.9 µM; 320,000 tested, 0.68% active; AID 2057, 2009;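 active = inhibition above the mean inhibition of all tested compounds plus 3 SD, set per campaign, cut at about 40% in these data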;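 also: higher means more loss of mP so more displacement of Bim peptide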
GLD-1 TGE inh: GLD-1/TGE RNA complex disruptors, primary screen, biochemical, fluorescence polarization | purified GLD-1 + fluorescein TGE RNA | inhibition, % at 5.96 µM | 320,000 tested, 0.44% active | AID 2280, 2010;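 active = percent inhibition above a per-plate cutoff, the plate mean of test compounds plus 3 SD, cut at about 30% in these data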
Mcl1-Bid inh: Mcl-1/Bid binding inhibitors, primary screen, biochemical, TR-FRET, 1536-well. Induced myeloid leukemia cell differentiation protein Mcl-1 (Homo sapiens), Q07820. TR-FRET Mcl-1/Bid-Dy647 peptide binding. inhibition, % at 21.7 µM. 220,000 tested, 0.97% active. AID 1021, 2008;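 active = compounds that cut the binding signal by more than half at the single screening dose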;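 also: His-tagged Mcl-1 with europium anti-His antibody binding Bid BH3 peptide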
Mcl1-Noxa inh: Mcl-1/Noxa binding inhibitors, primary screen, biochemical, TR-FRET, 1536-well; Induced myeloid leukemia cell differentiation protein Mcl-1 (Homo sapiens), Q07820; TR-FRET Mcl-1/Noxa peptide binding, 2 h; inhibition, % at 21.7 µM; 220,000 tested, 1.5% active; AID 1022, 2008;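 active = compounds that cut the protein-peptide binding signal by more than 50% relative to plate controls in a single-dose test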;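 also: His-tagged Mcl-1 with rhodamine Noxa BH3 peptide and terbium anti-His antibody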
Bcl-xL conf: Bcl-xL inhibitors blocking Bim BH3 binding, confirmation, counter-screen for MCL1 inhibitor project, biochemical, fluorescence polarization. shares compounds with MCL1 BIM primary. GST-Bcl-xL / FITC-Bim BH3 peptide FP binding. inhibition, % at 10.9 µM. 1,700 tested, 54% active. AID 2166, 2009;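 active = inhibition above a cutoff equal to the mean inhibition of all tested compounds plus 3 SD, cut at about 30% in these data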
MCL1 BIM confirm: inhibitors of MCL1 binding to BIM-BH3, confirmation, biochemical, fluorescence polarization, triplicate. GST-MCL1 / FITC-Bim-BH3 fluorescence polarization. 1,700 tested, 61% active. inhibition, % at 10.9 µM. AID 2168, 2009. shares compounds with MCL1 BIM primary;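 active = inhibition above the average of all tested compounds plus 3 SD, cut at about 40% in these data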
GLD-1 TGE cf: GLD-1/TGE RNA binding inhibitors, retest, confirmation, biochemical, fluorescence polarization, triplicate | AID 2459, 2010 | 550 tested, 10% active | shares compounds with GLD-1 TGE inh | inhibition, % at 5.96 µM | GLD-1/FL-TGE RNA fluorescence polarization;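 active = average inhibition across triplicates above the hit cutoff set in the primary screen, cut at about 32% in these data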
A number is an active result; – = inactive; · = not tested or not shown. Only some compounds are listed: those with a hit (about 2.3% of all), similar ones and a draw of the others.

SMILES	BCLXL inh	Mcl-1 Bim block	MCL1 BIM primary	GLD-1 TGE inh	Mcl1-Bid inh	Mcl1-Noxa inh	Bcl-xL conf	MCL1 BIM confirm	GLD-1 TGE cf
Cc1c(NC(=O)Oc2ccccc2)sc(=S)n1C	–	–	–	–	–	–	·	·	·
C/C=C(/C)C(=O)O[C@@H]1Cc2c(ccc3ccc(=O)oc23)OC1(C)C	·	·	·	–	·	·	·	·	·
CC(C)CN(C(=O)COC(=O)CCCc1c[nH]c2ccccc12)c1c(N)n(Cc2ccccc2)c(=O)[nH]c1=O	–	·	–	–	·	·	·	·	·
COc1cc(/C=C(\C#N)c2nc3ccccc3[nH]2)cc(Br)c1OCc1ccc(F)cc1	–	–	–	97	–	–	·	·	–
COc1ccc(CN(C)CC(=O)NCC(=O)Nc2c(C)cccc2C)cc1	–	·	–	–	·	·	·	·	·
O=C(CSc1nnc(SCc2ccccc2Cl)s1)N/N=C/c1c[nH]c2ccccc12	–	–	–	–	–	–	·	·	·
CCCCNc1c(N)n(CCCC)c(=O)[nH]c1=O	36	–	52	37	–	–	56	79	79
CC(C)c1cccc(C(C)C)c1NC(=O)CN1C(=O)NC2(CCCCCCC2)C1=O	–	·	–	–	·	·	·	·	·
Cc1cccn2c(=O)c3cc(C#N)c(=NC(=O)c4ccncc4)n(CCCOC(C)C)c3nc12	73	–	87	44	–	–	43	48	–
CC(=O)Nc1nc2n(n1)C(c1ccccc1)C=C(c1ccccc1)N2 (configuration not stated)	57	–	53	47	–	–	57	80	–
Nc1ccc(O)c2c1C(=O)c1ccccc1C2=O	123	–	158	82	–	103	120	177	67
Cc1ccc(CCNS(=O)(=O)c2cc3c(cc2Cl)NC(=O)CO3)cc1	–	·	–	–	·	·	·	·	·
CC(C)C1=C2OC(N)=C(C#N)C(C#N)=C2C(C)CC1 (configuration not stated)	35	–	–	39	·	·	·	·	–
O=C(CN1C(=O)NC(c2ccccc2)(c2ccccc2)C1=O)NC1CCCCC1	–	·	–	–	·	·	·	·	·
Cc1ccc(N=Cc2nc(-c3ccc(C)cc3)oc2O)cc1	·	–	·	·	–	–	·	·	·
CC(C)Oc1ccc(C(=O)NCCCNC(=O)c2ccccn2)cc1	–	·	–	–	·	·	·	·	·
Cc1cc(C)c2c(=O)n(CC(=O)N3CCC(N4CCCCC4)CC3)sc2n1	–	–	–	–	–	–	·	·	·
O=C(Nc1ccc2nc(-c3ccco3)c(-c3ccco3)nc2c1)N1CCN(c2ccccn2)CC1	51	–	53	34	–	64	58	71	–
CCOC(=O)c1ccc(NC(=O)[C@@H](NC(N)=O)C(C)C)cc1	110	·	120	98	–	–	–	–	–
CCOC(=O)c1sc(=S)n(-c2ccc3c(c2)OCO3)c1N	106	–	49	49	–	–	–	–	–
COc1ccc(C2C=C(c3ccc(C)cc3)Nc3ncnn32)cc1 (configuration not stated)	·	–	·	·	–	–	·	·	·
Cc1ccc(C)c(-n2c3nc(=O)[nH]c(=O)c-3cc3cc([N+](=O)[O-])ccc32)c1	76	–	87	59	–	–	51	74	–
Cc1c(NC=C(C#N)C#N)c(=O)n(-c2ccccc2)n1C	86	–	75	35	–	–	–	–	–
CCn1c(CSc2nnc(-c3cccnc3)n2-c2ccccc2C)nc2cc(C(=O)O)ccc21	30	–	–	46	–	–	·	·	–
Cc1cc(Oc2ccc(=O)[nH]n2)nc(Cl)n1	40	·	–	35	–	–	·	·	–
SMILES	BCLXL inh	Mcl-1 Bim block	MCL1 BIM primary	GLD-1 TGE inh	Mcl1-Bid inh	Mcl1-Noxa inh	Bcl-xL conf	MCL1 BIM confirm	GLD-1 TGE cf
Cc1cccn2c(=O)c3cc(C#N)c(=NC(=O)c4cccs4)n(CCCOC(C)C)c3nc12	71	·	74	57	–	–	–	–	–
O=C(NCCC(=O)N1CCCC1)c1ccccc1Cl	–	·	–	–	·	·	·	·	·
Oc1cc(O)c2c(c1)O[C@H](c1ccc(O)c(O)c1)[C@@H](O)C2	–	·	–	–	–	–	·	·	·
CNc1ccccc(-c2ccc3ccccc3n2)c1=O	48	–	58	35	–	–	79	95	–
Nc1n[nH]c2cc(=O)n(-c3ccc(Cl)cc3)nc12	–	–	–	35	–	–	·	·	–
CC(C)[C@H](NC(=O)N1CC(=O)Nc2ccccc21)C(=O)N1CCC[C@@H]1C(=O)O	–	·	–	–	·	·	·	·	·
COc1cccc(C2=CC(c3ccc(N(C)C)cc3)n3ncnc3N2)c1 (configuration not stated)	–	–	–	–	–	–	·	·	·
Oc1c(Br)cc(Br)cc1C=Nc1cccc2ncccc12	74	·	73	53	·	·	43	55	–
CC(=O)N1CC=C2C(C#N)=C(N)C(C#N)(C#N)[C@H](c3ccoc3)[C@H]2C1	44	–	52	31	–	–	·	·	–
CCC1OC2(C)OC(=N)C1(C#N)C(C#N)(C#N)C2c1ccccc1 (configuration not stated)	60	–	55	44	–	–	–	–	–
CCOC(=O)c1sc(NC(=O)c2cc(-c3cccc(O)c3)on2)c(C(=O)OCC)c1C	–	–	–	–	–	–	·	·	·
CN1Cc2c(N)cccc2C(c2ccccc2)C1 (configuration not stated)	79	–	92	39	–	–	–	–	–
Cc1c(NC(=O)C(C)OC(=O)c2cc(-c3cccc4ccccc34)nc3ccccc23)c(=O)n(-c2ccccc2)n1C (configuration not stated)	75	–	86	38	–	–	–	–	–
